The list is not random: actives were taken first. Their share in the collection is about 6.5%.
HCMV antiviral – human cytomegalovirus inhibition. AID 1259415. HFF cells, HCMV-luciferase reporter, 72 h; hits give low values. 410,000 compounds, 4.5% hits. activity change, negative = inhibition, % at 57.5 µM; in the data active means activity change below about -60%; inconclusive means no clear call, values can overlap the other calls; inactive means above about -39%
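Luciferase read-out from HCMV-luciferase-infected HFFs (MOI 1 PFU/cell) 72 h post infection at 37C; compounds added after 16 h cell attachment; activity normalized between buffer-only basal and Salinomycin (10uM) inhibitor controls.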
Vaccinia Venus – inhibitors of vaccinia virus (Venus reporter). AID 720580. Potency, µM (titrated, usually from 36.5 µM), for the others: top-dose activity change, negative = inhibition, actives largely listed as inhibitors. 330,000 compounds, 0.46% hits. Vaccinia virus Venus reporter expression, fluorescence; calls by dose curve; tested in A549 cells; further: potency means the concentration at half of the fitted maximal effect; nearly all actives have a fitted effect of over 30% in size
LASV entry inh – inhibitors of Lassa virus binding or cell entry | Lassa virus pseudotype entry inhibition, cell reporter | Potency, µM (highest dose often 37.9 µM), for the others: at the highest dose activity change, negative = inhibition, actives largely listed as inhibitors | 300,000 compounds, 1.2% hits; calls by dose curve; tested in HEK293 cells; further: potency means the concentration at half of the fitted maximal effect; nearly all actives have a fitted effect of over 50% in size
FMDV antiviral – blocks foot and mouth disease virus. FMDV antiviral cell-based qHTS. Potency, µM (highest dose often 57.9 µM), without a hit: at the highest dose activity change, negative = inhibition, usual class: inhibitors. 410,000 compounds, 1.2% hits. AID 1159524; calls by dose curve; tested in HEK293T cells; further: read-out not given here; potency means the concentration at half of the fitted maximal effect; nearly all actives have a fitted effect of over 45% in size
Vaccinia mCherry – vaccinia inhibition (mCherry reporter) | 310,000 compounds, 0.63% hits | Potency, µM (doses to about 36.5 µM), inactives show top-dose activity change, negative = inhibition, actives largely listed as inhibitors | AID 720579 | Vaccinia virus mCherry reporter infection, fluorescence; calls by dose curve; tested in A549 cells; further: potency means the concentration at half of the fitted maximal effect; nearly all actives have a fitted effect of over 35% in size
MARV entry inh – inhibitors of Marburg virus binding or cell entry. Marburg virus pseudotyped entry inhibition, cell reporter. Potency, µM (top dose mostly 37.8 µM), for inactives: top-dose activity change, negative = inhibition, most hits filed as inhibitors. 300,000 compounds, 1.8% hits. AID 540276; calls by dose curve; tested in HEK293 cells; further: potency means the concentration at half of the fitted maximal effect
* = called active by the depositor; i = inactive; ? = inconclusive; nt = no result shown; [ ] = dose if it differs, or a comment. On the % scale 0 is the no-effect control and ±100 the full control effect.

SMILES	HCMV antiviral	Vaccinia Venus	LASV entry inh	FMDV antiviral	Vaccinia mCherry	MARV entry inh
CCCC1SCC(C)(C)NC1=O (centres undefined)	-39.1	-7.6%	-1.4%	-19.5%	-18.0%	8.0%
COc1cccc(/C=N/NC(=O)c2cc3cc([N+](=O)[O-])ccc3s2)c1O	-104.0*	?	?	-6.2%	5.01µM*	1.78µM*
Cc1c(C(=O)N/N=C/c2ccccc2)[nH]c2ccc(Cl)cc12	-70.3*	?	nt	101.4%	-29.6%	nt
Cc1nn(C)cc1C(=O)Nc1c(C)nn(Cc2ccccc2Cl)c1C	-79.5*	-7.5%	0.0%	-0.9%	-20.9%	?
Cc1ccc(CNC(=O)COC(=O)c2cc3c(s2)CCC(C)C3)cc1 (centres undefined)	-20.9	-9.4%	7.94µM*	1.5%	-12.5%	?
Cc1ccccc1OCCOC(=O)c1cc(S(=O)(=O)N2CCCCC2)ccc1N1CCOCC1	-38.1	?	?	?	?	?
CCC1C(=O)NCCN1Cc1ccc2c(c1)CN(Cc1cccn1-c1ccc(Cl)cn1)CCO2 (centres undefined)	nt	-4.3%	nt	-8.5%	-19.8%	nt
CN(CCCNC(=O)Cn1ncc2c([nH]c3ccccc32)c1=O)Cc1ccccc1	5.9	-9.4%	-8.4%[46.1 µM]	-3.9%	-8.9%	nt
C[C@H](NC(=O)c1nc[nH]c1C(=O)NC[C@@H](C)O)c1ccccc1	-14.8	-5.5%	nt	-0.9%	i	nt
CC1(C)CC(=O)C2=C(C1)NC(Nc1nc3ccccc3o1)=NC2c1cccc(O)c1 (centres undefined)	nt	?	nt	nt	-9.0%	nt
O=C(NCc1ccco1)C(c1cccs1)N(Cc1ccccc1)C(=O)Cn1nnc2ccccc21 (centres undefined)	-62.4*	-21.5%	-15.2%	-1.8%	nt	-13.5%
CC(=O)Nc1ccc(OCCOc2ccc([N+](=O)[O-])cc2)cc1	-72.1*	-15.3%	nt	-14.3%	i	nt
Cc1cccc(NC(=O)Nc2ccc(C#N)cc2)n1	-84.1*	?	nt	29.8%	?	0.6%
CSc1c2c(n(CC3CCCCC3)c1CC(=O)NC1CCCCC1)CCCC2	nt	nt	nt	nt	nt	4.6%
COc1ccccc1NC1=CC(=O)CC(c2ccccc2)C1 (centres undefined)	58.1	-14.6%	7.31µM*	3.0%	-14.1%	-15.3%
COc1ccc(Oc2c(Cl)cnn(-c3ccc(C)cc3)c2=O)cc1	12.5	-3.2%	?	0.0%	nt	10µM*
COc1ccc(C(=O)C2CCCN(Cc3ccc(C#CCCO)cc3)C2)cc1F (centres undefined)	-27.8	-15.3%	12.6%	?	-17.5%	1.12µM*
Cc1cccc(N2CCN(S(=O)(=O)c3ccc4c(c3)C(C(C)C)C(=O)N4)CC2)c1C (centres undefined)	?	-21.9%	1.26µM*	0.0%	?	nt
O=C(O)CNc1nc(-c2ccccc2)nc2ccccc12	-19.1	6.5%	11.1%	-7.6%	-5.8%	-8.2%
COc1ccc(C(=O)NC(=S)NNC(=O)c2ccc(O)cc2)cc1[N+](=O)[O-]	24.5	-3.2%	-1.5%	8.1%	-28.6%	14.7%
COC(=O)Cc1[nH]n(-c2nc3ccccc3s2)c(=O)c1C(C)=Nc1ccc(C)cc1	-78.1*	-16.1%	?	0.355µM*	-10.8%	?
CCOC(=O)C1=C(C)N(C)C(=S)NC1c1cc(OC)ccc1OC (centres undefined)	-32.0	-15.3%	-7.8%	-19.6%	-1.4%	-18.0%[46.1 µM]
CCc1cccc(C)c1NC(=O)CN1C(=O)c2c(c3ccccc3n2C)C1c1ccc(OC)cc1 (centres undefined)	0.0	-9.6%	-7.6%[46.1 µM]	-18.7%	-12.6%	nt
CCc1cc(C(=O)NC2CCCc3c2cnn3-c2cccc(C)c2C)n(C)n1 (centres undefined)	-85.9*	-13.2%	?	28.2µM*	-27.4%	?
S=C1SCN(CC2CC2)CN1CC1CC1	-77.1*	-0.6%	-31.4%[46.1 µM]	-22.5%	i	5.6%[46.1 µM]
O=C(CSc1nc2ncccc2[nH]1)c1ccc(F)cc1	-18.7	-19.0%	-0.5%	9.0%	nt	10.8%
Cc1cc(-c2ccc(C(C)C)c(S(=O)(=O)N3CCOc4ccccc43)c2)on1	-64.3*	-4.0%	?	?	-14.9%	3.16µM*
Cc1cc(F)ccc1O[C@H]1C=C[C@@H](c2ccc3c(c2)OCO3)O[C@H]1CO	nt	nt	nt	nt	nt	14.2%[14.2 µM]
Cc1sc(N/N=C/c2ccco2)nc1-c1ccccc1	-28.8	-22.4%	20.6µM*	17.6%	-9.6%	?

Assay outcomes deposited in PubChem BioAssay by National Center for Advancing Translational Sciences (NCATS).
